Results filed as inconclusive are left out. Values without a mark were called inactive. Active and inactive are the calls of the source. Calls follow the shape of the full dose curve. Residues, ends and D or L forms follow the SMILES beside them. *: point of attachment. Octanoyl = CCCCCCCC(=O)*
Experiment: qHTS for inhibitors of Rabies Virus screened against the NCATS CANVASS Library (AID 1347402); also: 0% is about no effect
Conditions: Rabies virus infection cell assay; series mostly up to 45.9 µM
In the case of C=CC(C)(C)C(=O)[C@@H](C)[C@@H]1CC[C@](C)(C=C)O1, the outcome is reported as “inactive”. For C/C=C/[C@H]1[C@H]2C(=O)c3c(O)c(C)c(O)c(C)c3[C@]1(C(=O)O)C(=O)C=C2C, the outcome was “inactive”. For C/C(=C\[C@@H](C)CC/C=C/CC/C=C/C(=O)O)[C@@H](O)[C@H](C)C(=O)CCCC1CC(=O)NC(=O)C1, the outcome was “inactive”. With CC(C)=CCC[C@]12c3cc4c(cc3CC[C@@]1(C)[C@H](C)CC[C@@H]2O)[nH]c1ccccc14 the outcome was “inactive”. In the case of CN1C(=O)C2C(N=CN2C)N(C)C1=O (stereo not given), the outcome is reported as “inactive”. In the case of C[C@H](CCC(O)C(C)(O)CO)[C@@]1(O)CC[C@@]2(C)C3=C(CC[C@@]21C)[C@@]1(C)CCC(OC(=O)CCC(=O)O)C(C)(C)[C@@H]1CC3 (stereo not given in full), the outcome is reported as “inactive”. In the case of CO[C@@H](C[C@@H](C)[C@@H](O)/C=C/C=C/CNC(=O)C(C)(C)[C@H](O)\C(C)=C/C=C\C=C\Cc1cnco1)[C@]1(O)[C@@H](C)C(=O)N(C)[C@@]12COC2=O, the outcome is reported as “inactive”. In the case of O=c1cc(-c2ccc(O)cc2)oc2c([C@@H]3OC(CO)[C@H](O)[C@@H](O)[C@H]3O)c(O)cc(O)c12 (stereo not given in full), the outcome is reported as “inactive”. In the case of C/C=C1/CC[C@@H]2c3[nH]c4ccccc4c3CCN2C1, the outcome is reported as “inactive”. For O[C@H]1c2ccccc2-c2c3c(cc4c2[C@@H]1NCC4)OCO3, the outcome was “inactive”. In the case of COc1c(O)cc2oc(-c3ccccc3)cc(=O)c2c1O, the outcome is reported as “inactive”. With C[C@@]12C[C@@H](C[C@@H]3C(=O)O[C@@H](c4ccoc4)[C@H](OC(=O)c4ccccc4)[C@@H]31)OC2=O the outcome was “inactive”. In the case of COc1ccc([C@@H]2CC(=O)c3c(cc(O)c(C/C=C(\C)CCC=C(C)C)c3O)O2)cc1, the activity change, negative = inhibition is reported as -26.8% [at 9.14 µM]. For C[C@@H]1O[C@@H](O[C@@H]2[C@@H](O)[C@H](O[C@@H]3[C@@H](O)[C@@H](O)C(O[C@H]4[C@H](OC(=O)[C@]56CCC(C)(C)C[C@H]5C5=CCC7[C@@]8(C)C[C@H](O)[C@H](O[C@@H]9C[C@H](CO)[C@@H](O)[C@H](O)[C@H]9O)[C@@](C)(CO)C8[C@H](O)C[C@@]7(C)[C@]5(C)CC6)OC[C@H](O)[C@@H]4O)O[C@H]3C)OC[C@H]2O)[C@H](O)[C@H](O)[C@H]1O (stereo not given in full), the outcome was “inactive”. With C/C=C/C1C=CC2CC(C)CC(C)C2C1C(=O)CC(=O)NC(CO)C/C=C/CCCCC (stereo not given) the outcome was “inactive”. For COc1ccc(-c2oc3cc(OC)cc(OC)c3c(=O)c2O)cc1, the outcome was “inactive”. In the case of O=C1C[C@@H](c2ccc(O)c(-c3c(O)cc(O)c4c3O[C@H](c3ccc(O)cc3)CC4=O)c2)Oc2cc(O)cc(O)c21, the outcome is reported as “inactive”. For C/C=C(/CO)C(=O)O[C@@H]1[C@H](O)[C@@H](C(=O)OC)O[C@@H]2C[C@H]3OC(n4cnc5c(N)ncnc54)[C@H](OC)[C@H]3O[C@@]12O (stereo not given in full), the outcome was “inactive”. In the case of CC1C(=O)C23CCC1C[C@@]21O[C@H]2C(C)(C)C=CC(=O)[C@@]23COC1=O (stereo not given in full), the outcome is reported as “inactive”. In the case of C[C@@]12CCC[C@@](C)(C(=O)O)[C@H]1C[C@@H](O)[C@@]13C[C@@H](CC[C@@H]21)[C@](C)(O)C3, the outcome is reported as “inactive”. In the case of C=C[C@]1(C)CC[C@@H]([C@H](C)C(=O)CC=C(C)C)O1, the outcome is reported as “inactive”. For CCCCCCCC(=O)N[C@@H](CC(C)C)C(=O)N[C@H](C=O)CCC(=O)O (Octanoyl-Leu-Glu-aldehyde), the outcome was “inactive”. For C[C@@H](CCC[C@]1(C)C(=O)C=C[C@]23C[C@H]4C[C@H](O[C@@]4(C)C2)C31)C(=O)N[C@@H](CO)C(=O)O (stereo not given in full), the outcome was “inactive”. In the case of CC(C)(Br)[C@@H](Cl)C[C@H](Br)[C@](C)(Cl)/C=C/Br, the outcome is reported as “inactive”. With CC(C)=CCC[C@]1(C)[C@H]2CC(=O)[C@@]3(CO3)[C@@H]1C2 the outcome was “inactive”. With CC1(C)CCC[C@]2(C)[C@@H]1CC[C@@]13C[C@@H](CC[C@H]12)C(C)(O)C3 (stereo not given in full) the outcome was “inactive”. With O=C(O)CC1OCc2c(O)cccc21 (stereo not given) the outcome was “inactive”. In the case of C/C(=C\[C@H](C)C(=O)CCCC1CC(=O)NC(=O)C1)C(O)[C@@H](C)[C@H](O)C/C=C/CC/C=C/C(=O)O (stereo not given in full), the outcome is reported as “inactive”. With COc1ccc([C@@H]2c3cc4c(cc3C[C@H](C)C2C)OCO4)cc1OC (stereo not given in full) the outcome was “inactive”. In the case of CN1C(=O)C(=O)N2C(=C[C@]3(c4c[nH]c5ccccc45)c4ccccc4N[C@H]23)C1=O, the outcome is reported as “inactive”. For Oc1ccc([C@H]2Oc3ccc(/C=C/c4cc(O)cc(O)c4)cc3C2c2cc(O)cc(O)c2)cc1 (stereo not given in full), the outcome was “inactive”. For C/C(=C\[C@@H](C)CC/C=C/CC/C=C/C(=O)O)[C@H](O)[C@H](C)C(=O)CCCC1CC(=O)NC(=O)C1, the outcome was “inactive”. In the case of C/C=C/c1cc(OC)c2c(c1)[C@@H](C)[C@H](c1ccc(O)c(OC)c1)O2, the outcome is reported as “inactive”. For CCC1=C2CCCN3C(=O)O[C@H]([C@H]1OC(C)=O)[C@H]23, the outcome was “inactive”. With C[C@@H]1C[C@H]2C[C@]3(CCCCN3C)[C@@H]3C[C@H]2[C@H](C1)N(C)C3 the outcome was “inactive”. For O=Cc1ccc2n1C[C@]1(C[C@H](O)[C@@H](CO)O1)OC2, the outcome was “inactive”. With C/C(=C\CC/C(C)=C/CC[C@]1(C)CCc2cc(O)cc(C)c2O1)CC/C=C(\C)C(=O)O the outcome was “inactive”. For COc1ccc2cc(NC(=O)C3=NO[C@H]4[C@H](O)C=C[C@@H](Cl)[C@@]4(O)C3)c(=O)oc2c1OC, the outcome was “inactive”. For C[C@]12CCC[C@](C)(C(=O)O)[C@@H]1CC[C@@]1(C)c3cocc3CC[C@H]21, the outcome was “inactive”. In the case of C=C1C[C@]23C=CC(=O)[C@@](C)(CCCC(C)C(=O)N[C@@H](CO)C(=O)O)[C@@H]2C[C@@H]1CC3 (stereo not given in full), the outcome is reported as “inactive”.

Source: PubChem BioAssay (NCATS)
